From PubChem BioAssay
The list is not random: actives were taken first. Their share in the collection is about 6.2%.
HCMV inh: inhibitors of human cytomegalovirus; HFF cells, HCMV-luciferase reporter, 72 h; active compounds read low; activity change, negative = inhibition, % at 57.5 µM; actives 4.5% (n = 410,000); AID 1259415; in the data active means activity change below about -60%; inconclusive means no clear call, values can overlap the other calls; inactive means above about -39%
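Inhibition of viral replication was scored as loss of reporter luminescence in HFFs infected with HCMV-luciferase (MOI 1 PFU/cell) for 72 h; compounds tested at 2 doses, normalized to buffer and Salinomycin controls.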
FMDV antiviral: blocks foot and mouth disease virus | FMDV antiviral cell-based qHTS | Potency, µM (titrated, usually from 57.9 µM), actives largely listed as inhibitors | actives 1.2% (n = 410,000) | AID 1159524; calls by dose curve; tested in HEK293T cells; further: read-out not given here; nearly all actives have a fitted effect of over 45% in size
Marburg entry inh: inhibitors of Marburg virus binding or cell entry | Marburg virus pseudotyped entry inhibition, cell reporter | Potency, µM (series often up to 37.8 µM), actives largely listed as inhibitors | actives 1.8% (n = 300,000); calls by dose curve; tested in HEK293 cells
LASV entry inh: inhibitors of Lassa virus binding or cell entry | Lassa virus pseudotype entry inhibition, cell reporter | Potency, µM (series often up to 37.9 µM), usual class: inhibitors | actives 1.2% (n = 300,000); calls by dose curve; tested in HEK293 cells; further: nearly all actives have a fitted effect of over 50% in size
Each line names hits and unclear results; the compound was inactive in the other large screens.

CCCC12CN3CC(C)(CN(C1)C3c1ccc([N+](=O)[O-])o1)C2=O (stereo not given)	LASV entry inh inconclusive
Cc1ccc(Cl)cc1-c1cc(C(=O)NCc2ccco2)[nH]n1	none (no result: Marburg entry inh, LASV entry inh)
COc1cccc(-c2cc(NC=O)c3ncc(-c4ccc(C(C)=O)cc4)n3c2)c1	HCMV inh -64 (no result: Marburg entry inh, LASV entry inh)
Cc1noc(C(=O)NCc2ccccc2)c1Cl	none (no result: Marburg entry inh, LASV entry inh)
Cc1ccc(-n2ncc(C(=O)N3CCN(C4CCCCC4)CC3)c2C2CCN(C(=O)OC(C)(C)C)CC2)cc1	LASV entry inh inconclusive (no result: Marburg entry inh)
CC(=O)Nc1ccc(S(=O)(=O)N2CCSC2)cc1	LASV entry inh inconclusive
Oc1ccc(C[C@H]2CNC(=S)N2CC2CCCN2C[C@H](Cc2ccccc2)N2C[C@H](Cc3ccc(O)cc3)N(CC3CCCCCC3)C2=S)cc1 (stereo not given in full)	HCMV inh -62.6, FMDV antiviral inconclusive (no result: Marburg entry inh, LASV entry inh)
COC(=O)CNc1nc(-c2cccnc2)nc2ccccc12	none
CNc1nc2cnc(-c3cc(OC)c(OC)c(OC)c3)cc2n1Cc1ccccc1	none (no result: FMDV antiviral, Marburg entry inh, LASV entry inh)
NC(=O)CSc1nnc(Cn2cnc3ccccc32)o1	none (no result: Marburg entry inh, LASV entry inh)
c1ccc(-c2nc(-c3ccccn3)no2)cc1	FMDV antiviral 13µM, Marburg entry inh inconclusive, LASV entry inh inconclusive
O=C(Nc1ccccc1SCC1CSc2nc3ccccc3c(=O)n21)c1ccccc1Cl (stereo not given)	HCMV inh inconclusive, Marburg entry inh inconclusive, LASV entry inh inconclusive
Cc1ccc(C(=O)CSc2nnc(CNc3ccc(C)cc3C)n2Cc2ccco2)cc1	FMDV antiviral inconclusive, Marburg entry inh inconclusive, LASV entry inh 25.9µM
Cc1ccccc1Cn1c(=O)n(Cc2ccco2)c(=O)c2sc3ccccc3c21	HCMV inh -69, Marburg entry inh inconclusive
Cc1ccc(-c2nc(CN3C(=O)CN=C(c4ccccc4)c4cc(Cl)ccc43)c(C)o2)cc1	none
NS(=O)(=O)c1ccc(N/N=C/c2cn(-c3ccccc3)nc2-c2ccccc2)c([N+](=O)[O-])c1	HCMV inh -81.0 (no result: Marburg entry inh, LASV entry inh)
COc1ccc(-n2c(C)c(C)c3c(N)ncnc32)cc1	HCMV inh -77
Cn1c(/C=C/c2cccc([N+](=O)[O-])c2)c([N+](=O)[O-])c(=O)n(C)c1=O	HCMV inh -102, FMDV antiviral 13µM, Marburg entry inh 8.9µM, LASV entry inh inconclusive
Cc1ccc2c(c1)[C@@H]1CN(C)CC[C@@H]1N2S(=O)(=O)c1ccc([N+](=O)[O-])cc1	Marburg entry inh inconclusive
Cc1ccccc1Nc1nc(N)nc(CSc2nc3ccccc3c(=O)n2C)n1	FMDV antiviral 16µM, Marburg entry inh inconclusive, LASV entry inh inconclusive
Cn1c(CN2CCCC2)nc2cc(NC(=O)Nc3ccccc3)ccc21	none (no result: FMDV antiviral)
C[C@@H]1CCN=C(N)S1	Marburg entry inh inconclusive (no result: HCMV inh, LASV entry inh)
Cc1ccc(NC(=S)NCCSc2ccc(Cl)cc2)c(C)c1	HCMV inh -83.6
CCN(Cc1ccccc1)S(=O)(=O)c1ccc(C(=O)Nc2nnc(-c3ccccc3OC)o2)cc1	HCMV inh -61, Marburg entry inh inconclusive, LASV entry inh inconclusive
CCOC(=O)[C@]12Cc3c(cc(OC)c(OC)c3OC)[C@H]1N(C(C)C)C(=O)c1cc(OC)ccc12	HCMV inh -99.6, FMDV antiviral 14.1µM (no result: Marburg entry inh, LASV entry inh)
O=C(CSc1nnc(Cc2ccccc2)o1)Nc1cccc(F)c1	none (no result: Marburg entry inh, LASV entry inh)
CCOCCCNC(=O)c1ccc2c(c1)N=C(CC)c1cc(Br)ccc1S2	HCMV inh -88.5, Marburg entry inh inconclusive, LASV entry inh inconclusive
COc1ccc(CC(=O)Cc2ccc(OC)c(OC)c2)cc1OC	none (no result: Marburg entry inh, LASV entry inh)
C[C@@H]1CN(C(=O)OC(C)(C)C)CCN1c1ccc(N2CC[C@@H](O)C2)c(C#N)c1	none (no result: FMDV antiviral, Marburg entry inh, LASV entry inh)
Cc1ccc(C)c(OC2=NS(=O)(=O)c3ccccc32)c1	FMDV antiviral 35.5µM
COc1ccc(C(=O)N2CCC(C(=O)O)CC2)c2ccccc12	none
Cc1ccc2c(c1)c(=O)c1ccccc1n2CCCC(=O)Nc1ccc(C)c(F)c1	HCMV inh -74, LASV entry inh inconclusive (no result: Marburg entry inh)
COC(=O)c1c(SC)nc2ccccc2c1OCc1ccc(Cl)cc1	none (no result: Marburg entry inh)
COc1ccc(CCn2c(O)c(C=NCc3ccc4c(c3)OCO4)c(=O)[nH]c2=O)cc1OC	FMDV antiviral inconclusive
Cc1cc(NC(=O)C(=O)c2cn(C)c3ccccc23)no1	Marburg entry inh inconclusive
Cc1ccccc1N1CCN(c2ncnc3scc(-c4cccs4)c23)CC1	HCMV inh -67, FMDV antiviral inconclusive, Marburg entry inh 23µM
O=[N+]([O-])c1c(Nc2ccc(O)cc2)cc(Cl)c2nonc12	HCMV inh -100, FMDV antiviral 22µM (no result: Marburg entry inh, LASV entry inh)
O=C1CCC2S/C(=C/Nc3ccc(C(F)(F)F)cc3)C(=O)N12 (stereo not given)	HCMV inh -78, FMDV antiviral 8.9µM, Marburg entry inh inconclusive, LASV entry inh inconclusive
COCCOC(=O)C(CC(=O)O)NCc1ccco1 (stereo not given)	none (no result: Marburg entry inh, LASV entry inh)
CO/N=C1\CCCc2c(C(=O)NN)sc(SC)c21	HCMV inh -66, Marburg entry inh inconclusive, LASV entry inh inconclusive
Cc1ccc(N(CC(O)Cn2c3ccccc3c3ccccc32)S(C)(=O)=O)cc1 (stereo not given)	Marburg entry inh inconclusive (no result: FMDV antiviral)
COc1cc2cc(CN(Cc3nnnn3Cc3ccco3)C3CCCCC3)c(=O)[nH]c2cc1OC	Marburg entry inh inconclusive
CCN(CC)c1cc(C)c2cc(NC(=O)c3ccc(OC)c(OC)c3)ccc2n1	HCMV inh -89.3, Marburg entry inh inconclusive, LASV entry inh inconclusive
O=C(NC(=S)Nc1ccccc1[N+](=O)[O-])c1ccccc1	Marburg entry inh inconclusive
COc1ccccc1NC(=O)NCc1ccco1	LASV entry inh inconclusive
COc1ccc(S(=O)(=O)Nc2ccc3c(c2)N(C(C)=O)CCC3)cc1	HCMV inh -62, FMDV antiviral inconclusive, LASV entry inh inconclusive
O=C(CSc1nc2ccccc2[nH]1)Nc1c(F)cccc1F	HCMV inh -85, LASV entry inh inconclusive
Cc1ccc(C(=O)Nc2ccccc2SCC2CSc3nc4ccccc4c(=O)n32)cc1 (stereo not given)	HCMV inh -85, Marburg entry inh 3.2µM, LASV entry inh 7.1µM
N=c1ccn(Cc2ccc(Cl)cc2Cl)cc1	HCMV inh -97, FMDV antiviral inconclusive, LASV entry inh inconclusive
COc1ccc(CCNc2oc(Cc3cccc4ccccc34)nc2C#N)cc1OC	FMDV antiviral 28.2µM, Marburg entry inh inconclusive, LASV entry inh inconclusive
COc1cc(NC(=O)c2ccc(-c3nc(COc4ccccc4)c(C)o3)cc2)cc(OC)c1	HCMV inh -77.9, LASV entry inh inconclusive (no result: Marburg entry inh)
CN(C)c1ccc2cc(S(=O)(=O)O)cc(O)c2c1	HCMV inh -100
COc1cccc(NC2c3ccccc3C(=O)N2Cc2ccco2)c1 (stereo not given)	none (no result: Marburg entry inh, LASV entry inh)
CC(=O)CCc1ccc(OCC(O)CNC2CCCc3ccccc32)cc1 (stereo not given)	HCMV inh -73.2, Marburg entry inh inconclusive
CCC1CC(CSC(=N)N)OC1=O (stereo not given)	none
